# Laboratory results as given in publication PMC7826789 (International Journal of Molecular Sciences, 2021).
# Legend:
# Conditions in all cases: Compound Concentration (nM):1000
# ACVR2B = tested on: ACVR2B
# ACVRL1 = tested on: ACVRL1
# ADCK3 = tested on: T1, ADCK3
# T1 construct: gene CABC1
# ADCK4 = tested on: ADCK4
# AKT1 = tested on: AKT1
# AKT2 = tested on: AKT2
# AKT3 = tested on: AKT3
# ALK(C1156Y) = tested on: ALK(C1156Y)
# ALK(L1196M) = tested on: ALK(L1196M)
# ALK = tested on: ALK
# AMPK-alpha1 = tested on: T2, AMPK-alpha1
# T2 construct: gene PRKAA1
# AMPK-alpha2 = tested on: T3, AMPK-alpha2
# T3 construct: gene PRKAA2
# ANKK1 = tested on: ANKK1
# ARK5 = tested on: T4, ARK5
# T4 construct: gene NUAK1
# ASK1 = tested on: T5, ASK1
# T5 construct: gene MAP3K5
# ASK2 = tested on: T6, ASK2
# T6 construct: gene MAP3K6
# AURKA = tested on: AURKA
# AURKB = tested on: AURKB
# AURKC = tested on: AURKC
# AXL = tested on: AXL
# 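Note: KINOMEscan scanMAX binding as percent activity remaining versus control; lower means stronger binding.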
SMILES,Percent Control (ACVR2B),Percent Control (ACVRL1),Percent Control (ADCK3),Percent Control (ADCK4),Percent Control (AKT1),Percent Control (AKT2),Percent Control (AKT3),Percent Control (ALK(C1156Y)),Percent Control (ALK(L1196M)),Percent Control (ALK),Percent Control (AMPK-alpha1),Percent Control (AMPK-alpha2),Percent Control (ANKK1),Percent Control (ARK5),Percent Control (ASK1),Percent Control (ASK2),Percent Control (AURKA),Percent Control (AURKB),Percent Control (AURKC),Percent Control (AXL)
COC(=O)Nc1nc2ccc(Oc3ccc(NC(=O)Nc4cc(C(F)(F)F)ccc4F)cc3)cc2s1.Cl [GW693917A],100%,65%,100%,75%,84%,100%,100%,89%,87%,100%,69%,82%,85%,100%,100%,64%,71%,13%,50%,6%
COc1cccc(-n2ncc3c(N/N=C/c4ccncc4)ncnc32)c1 [GW784752X],81%,3.7%,100%,31%,100%,100%,100%,95%,91%,87%,100%,86%,79%,96%,100%,62%,69%,89%,94%,100%
COc1ccc2c(-c3ccnc(Nc4cccc(OC(F)(F)F)c4)n3)cnn2n1 [GW810372X],100%,100%,100%,100%,100%,100%,100%,86%,87%,88%,100%,100%,89%,100%,100%,78%,100%,100%,57%,87%
COc1cc2ncnc(Nc3ccc4c(cnn4Cc4ccccc4)c3)c2cc1OC.Cl [GW282449A],100%,97%,100%,100%,100%,100%,100%,96%,100%,93%,100%,100%,88%,100%,100%,74%,100%,100%,87%,89%
Cl.c1ccc(Cc2nc3ccc(Nc4ncnc5ccccc45)cc3[nH]2)cc1 [GR269666A],100%,89%,100%,100%,93%,100%,100%,95%,100%,99%,100%,100%,94%,100%,100%,77%,100%,100%,100%,100%
CC1=C(C(=O)Nc2ccc3[nH]ncc3c2)C(c2ccc3ccccc3c2)CC(=O)N1 (centres unmarked) [GSK270822A],86%,100%,100%,100%,17%,100%,100%,72%,77%,68%,76%,81%,100%,81%,98%,84%,39%,49%,62%,91%
COc1cc(N2CCN(C(C)C)CC2)ccc1Nc1nc(Nc2ccc(F)cc2C(=O)NC[C@@H](O)CO)c2cc[nH]c2n1 [GSK1392956A],100%,86%,94%,100%,83%,100%,100%,0.1%,1.1%,0.2%,100%,100%,92%,67%,100%,73%,95%,91%,90%,46%
COc1cc2ncn(-c3cc(O[C@H](C)c4ccccc4Cl)c(C(N)=O)s3)c2cc1OC [GSK237701A],100%,100%,100%,83%,100%,88%,100%,100%,94%,79%,54%,100%,100%,29%,100%,97%,87%,38%,74%,50%
CCS(=O)(=O)c1ccc(OC)c(Nc2ncc(-c3cccc(OC)c3)o2)c1 [GW580509X],100%,50%,100%,100%,100%,100%,100%,87%,100%,100%,100%,100%,95%,100%,100%,85%,88%,83%,100%,95%
NS(=O)(=O)c1ccc(N/N=C2\C(=O)Nc3ccc(Cl)cc32)cc1 [GW280670X],100%,100%,100%,100%,100%,100%,100%,100%,100%,100%,100%,88%,97%,100%,100%,91%,91%,100%,100%,100%
